Measurements published in PubChem BioAssay (Tox21).
Results filed as inconclusive are left out. Calls of active or inactive are those of the source. Unless noted, calls come from the whole dose curve; as a rule, active = well fitted curve in the direction sought with a large enough effect in the repeat runs; inconclusive = weak or mixed curves; inactive = no such curve, though single readings can be large; an effect the other way counts as inactive or inconclusive.

What was measured:
[1] = target: Thyrotropin receptor (Homo sapiens) (UniProt P16473); assay: qHTS assay to identify small molecule agonists of the thyroid stimulating hormone receptor (TSHR) signaling pathway (AID 1224843; calls by dose curve; note: nearly all actives have a fitted effect of over 45% in size)
Outline: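 A cell-based cAMP HTRF format was run in TSHR-transfected HEK293 cells, 800 per well. Treatment: 30 min, room temperature. Detection: 1 h with labelled cAMP and anti-cAMP cryptate. Concentration-response over 15 points, three replicates.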

[2] = qHTS assay to identify small molecule agonists of the hypoxia (HIF-1) signaling pathway - cell viability counter screen (AID 1224844; calls by dose curve; note: nearly all actives have a fitted effect of over 50% in size; note: potency is the fitted concentration of half-maximal effect)
Outline: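 In this counter screen, HRE-bla ME-180 cell viability after 17 hrs of compound exposure at 37C was read by CellTiter-Glo luminescence, multiplexed with the beta-lactamase reporter measurement.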

[3] = qHTS assay to identify small molecule agonists of H2AX (AID 1224845; active = well fitted activation curve with a large enough effect in the signal ratio in the repeat runs, not every such curve was filed as active; the % refers to the signal ratio)
Outline: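 Phospho-H2AX Ser139 measured by HTRF (ex 320 nm; em 665 and 620 nm) after 24 hr antibody incubation. Compounds, 15 concentrations, 0.76% DMSO, were applied to CHO-K1 cells for 3hr at 37C before lysis.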

[4] = qHTS RealTime-Glo MT Cell Viability Assay in HepG2 cells - 24 hour (AID 1224867); note: nearly all actives have a fitted effect of over 50% in size
Outline: (§1)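 Cell number in HepG2 cultures estimated from NanoLuc luminescence generated by metabolic reduction of a prosubstrate by living cells. The homogeneous, nonlytic format allowed repeated reads at 0, 8, 16, 24, 32 and 40 h of compound exposure.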

[5] = A CellTox Green Cytotoxicity Assay to monitor cytotoxicity in HEK293 cells - 0 hour (AID 1224869); note: nearly all actives have a fitted effect of over 50% in size
Outline: (§2)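 Real-time, in one plate: 600 HEK293 cells/well with dead-cell DNA dye, pinned compound after 5 h, 37 C incubation over 40 h; viable cells give no appreciable fluorescence.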

[6] = qHTS RealTime-Glo MT Cell Viability Assay in HepG2 cells - 40 hour (AID 1224870); note: nearly all actives have a fitted effect of over 50% in size
Outline: (§3)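 Real-time viability: cells seeded at 600 per well together with NanoLuc and cell-permeant prosubstrate, compounds added after 5 h incubation. Luminescence tracked at 0, 8, 16, 24, 32 and 40 h of exposure.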

[7] = A CellTox Green Cytotoxicity Assay to monitor cytotoxicity in HEK293 cells - 40 hour (AID 1224871); note: nearly all actives have a fitted effect of over 45% in size
Outline: as §2

[8] = qHTS RealTime-Glo MT Cell Viability Assay in HEK293 cells - 16 hour (AID 1224872); note: nearly all actives have a fitted effect of over 50% in size; note: potency is the fitted concentration of half-maximal effect
Outline: (§4)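 Homogeneous bioluminescent viability format in HEK293 cells (600 cells/well). Following 5 h at 37 C/5% CO2, 23 nL compound was pintooled; the signal was measured repeatedly during 40 h incubation.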

[9] = qHTS RealTime-Glo MT Cell Viability Assay in HepG2 cells - 8 hour (AID 1224873); note: nearly all actives have a fitted effect of over 55% in size; note: potency is the fitted concentration of half-maximal effect
Outline: as §3

[10] = qHTS RealTime-Glo MT Cell Viability Assay in HEK293 cells - 40 hour (AID 1224874); details: RealTime-Glo luminescence; max response: stronger effect = lower value; note: nearly all actives have a fitted effect of over 50% in size; note: potency is the fitted concentration of half-maximal effect
Outline: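 Kinetic, non-lysing viability readout. Seed HEK293 (600/well) with reagent, incubate 5 h at 37 C/5% CO2, pin 23 nL compound in DMSO, incubate at 37 C, read luminescence at 0, 8, 16, 24, 32, 40 h.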

[11] = A CellTox Green Cytotoxicity Assay to monitor cytotoxicity in HEK293 cells - 24 hour (AID 1224875); note: nearly all actives have a fitted effect of over 45% in size
Outline: as §2

[12] = A CellTox Green Cytotoxicity Assay to monitor cytotoxicity in HepG2 cells - 16 hour (AID 1224876); note: nearly all actives have a fitted effect of over 45% in size; note: potency is the fitted concentration of half-maximal effect
Outline: (§5)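 Cytotoxicity was tracked as dead-cell DNA fluorescence in HepG2 cells treated with test compounds at 37 C; each time-point value comes from one kinetic series spanning 0, 8, 16, 24, 32 and 40 h.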

[13] = qHTS RealTime-Glo MT Cell Viability Assay in HepG2 cells - 32 hour (AID 1224877); note: nearly all actives have a fitted effect of over 55% in size
Outline: as §1

[14] = A CellTox Green Cytotoxicity Assay to monitor cytotoxicity in HepG2 cells - 40 hour (AID 1224879); note: nearly all actives have a fitted effect of over 40% in size; note: potency is the fitted concentration of half-maximal effect
Outline: as §5

[15] = qHTS assay to identify small molecule agonists of the hypoxia (HIF-1) signaling pathway (AID 1224846; active = well fitted activation curve with a large enough effect in the signal ratio in the repeat runs, not every such curve was filed as active; the % refers to the signal ratio)
Outline: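 ME-180 HRE-bla reporter cells; compounds in DMSO, 17 h at 37C; read-out beta-lactamase via CCF4-AM FRET.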

[16] = qHTS assay to identify small molecule agonists of H2AX - cell viability counter screen (AID 1224847; calls by dose curve;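 note: wild-type CHO-K1 cells; top concentration of the series differs between compounds; nearly all actives have a fitted effect of over 30% in size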)
Outline: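 CHO-K1 cells plated overnight at 37C, then exposed 3 h at 37C to compounds at 15 concentrations (0.76% DMSO final). Viability by CellTiter-Glo luminescence after 30 min at room temperature.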

[17] = qHTS assay to identify small molecule antagonists of the estrogen related receptor (ERR) signaling pathway from Tox21 library (AID 1224848); note: nearly all actives have a fitted effect of over 50% in size; note: potency is the fitted concentration of half-maximal effect
Outline: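 ERR cell line, 2,000 cells/well. 6 h settle, then compound (DMSO) added; 18 h at 37 C; ONE-Glo luminescence after 30 min RT.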

[18] = qHTS assay to identify small molecule agonists of the estrogen related receptor (ERR) signaling pathway from Tox21 library (AID 1224849; calls by dose curve; note: nearly all actives have a fitted effect of over 15% in size); details: ERR reporter cell line, ONE-Glo luciferase, 18 h; at 92.4 µM (top of the series) unless noted
Outline: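 Luciferase activity in ERR pathway reporter cells served as the agonist readout; exposure lasted 18 h at 37 C, with ONE-Glo detection after 30 min at room temperature.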

[19] = qHTS RealTime-Glo MT Cell Viability Assay in HEK293 cells - 32 hour (AID 1224868)
Outline: as §4

[20] = A CellTox Green Cytotoxicity Assay to monitor cytotoxicity in HepG2 cells - 24 hour (AID 1224878); note: nearly all actives have a fitted effect of over 45% in size; note: potency is the fitted concentration of half-maximal effect
Outline: as §5
% is set by controls: 0 for no effect and ±100 for the full control effect.

Thyrotropin receptor (Homo sapiens), sequence (P16473 whole entry, looked up): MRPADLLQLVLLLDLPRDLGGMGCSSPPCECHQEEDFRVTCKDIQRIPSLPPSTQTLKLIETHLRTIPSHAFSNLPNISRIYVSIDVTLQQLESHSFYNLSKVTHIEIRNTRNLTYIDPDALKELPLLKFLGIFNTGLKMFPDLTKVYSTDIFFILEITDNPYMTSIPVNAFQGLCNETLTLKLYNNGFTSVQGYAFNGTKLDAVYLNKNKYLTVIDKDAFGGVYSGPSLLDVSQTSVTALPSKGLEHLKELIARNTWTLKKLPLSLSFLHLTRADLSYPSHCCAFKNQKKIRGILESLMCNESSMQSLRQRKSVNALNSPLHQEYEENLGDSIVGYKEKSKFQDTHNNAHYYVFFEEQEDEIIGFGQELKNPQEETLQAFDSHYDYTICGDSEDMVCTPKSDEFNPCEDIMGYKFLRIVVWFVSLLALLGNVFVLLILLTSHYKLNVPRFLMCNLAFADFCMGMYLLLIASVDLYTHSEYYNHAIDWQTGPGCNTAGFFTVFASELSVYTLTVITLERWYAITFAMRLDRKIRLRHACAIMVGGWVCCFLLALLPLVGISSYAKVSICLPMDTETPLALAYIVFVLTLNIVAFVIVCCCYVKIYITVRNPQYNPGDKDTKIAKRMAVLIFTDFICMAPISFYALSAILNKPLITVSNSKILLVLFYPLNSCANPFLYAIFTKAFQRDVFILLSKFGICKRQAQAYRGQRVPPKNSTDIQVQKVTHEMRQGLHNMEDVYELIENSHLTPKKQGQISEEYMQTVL

O=C(CCCN1CC=C(n2c(=O)[nH]c3ccccc32)CC1)c1ccc(F)cc1
active: Potency [8] 9.52 µM | Potency [10] 9.52 µM
inactive: Potency [1] | Potency [2] | Potency [3] | Potency [4] | Potency [5] | Potency [6] | Potency [7] | Potency [9] | Potency [11] | Potency [12] | Potency [13] | Potency [14]

Cc1ccccc1N=C(N)Nc1ccccc1C
inactive: Potency [1] | Potency [2] | outcome [15] | Potency [16] | Potency [17] | activity change, positive = activation [18] -3.25% | Potency [4] | Potency [19] | Potency [5] | Potency [6] | Potency [7] | Potency [8] | Potency [9] | max response [10] -12.1% | Potency [11] | Potency [12] | Potency [13] | Potency [20] | Potency [14]

NCCNCCO
inactive: Potency [1] | Potency [2] | outcome [15] | Potency [16] | Potency [17] | activity change, positive = activation [18] 0.838% | Potency [4] | Potency [19] | Potency [5] | Potency [6] | Potency [8] | Potency [9] | max response [10] 20.2% | Potency [11] | Potency [12] | Potency [13] | Potency [20] | Potency [14]

O=c1[nH]c2ccc(Cl)cc2o1
inactive: Potency [1] | Potency [2] | outcome [15] | Potency [16] | Potency [17] | activity change, positive = activation [18] 4.04% | Potency [4] | Potency [19] | Potency [5] | Potency [6] | Potency [7] | Potency [8] | Potency [9] | max response [10] -0.887% | Potency [11] | Potency [12] | Potency [13] | Potency [20] | Potency [14]

O=[N+]([O-])c1ccc(Nc2ccc(Nc3ccccc3)c(S(=O)(=O)O)c2)c([N+](=O)[O-])c1
inactive: Potency [1] | Potency [2] | outcome [15] | Potency [16] | Potency [4] | Potency [19] | Potency [5] | Potency [6] | Potency [7] | Potency [8] | Potency [9] | max response [10] 5.22% | Potency [11] | Potency [12] | Potency [13] | Potency [20] | Potency [14]

CC(C)Nc1cccnc1N1CCN(C(=O)c2cc3cc(NS(C)(=O)=O)ccc3[nH]2)CC1
inactive: Potency [1] | Potency [2] | outcome [15] | Potency [16] | activity change, positive = activation [18] -20.7% [at 42.5 µM] | Potency [4] | Potency [19] | Potency [5] | Potency [6] | Potency [7] | Potency [9] | max response [10] -29% | Potency [11] | Potency [13] | Potency [20] | Potency [14]

CCOC(=O)C1=C(C)NC(C)=C(C(=O)OC)C1c1cccc(Cl)c1Cl (stereo not drawn)
inactive: Potency [1] | Potency [2] | outcome [15] | Potency [16] | activity change, positive = activation [18] -28.7% [at 42.5 µM] | Potency [7] | Potency [11] | Potency [20] | Potency [14]
active: Potency [9] 19 µM

Oc1ccc(Cl)c2cccnc12
inactive: Potency [1] | Potency [2] | outcome [15] | Potency [16] | activity change, positive = activation [18] -56.3% [at 42.5 µM] | Potency [4] | Potency [6] | Potency [9] | Potency [11] | Potency [12] | Potency [13] | Potency [20]
active: Potency [17] 29.8 µM

CC(=O)OCC[N+](C)(C)C
inactive: Potency [1] | Potency [2] | Potency [3] | Potency [16] | Potency [4] | Potency [19] | Potency [5] | Potency [6] | Potency [7] | Potency [8] | Potency [9] | max response [10] 1.87% | Potency [11] | Potency [12] | Potency [13] | Potency [20] | Potency [14]

CC(=O)c1cc2ccccc2s1
inactive: Potency [1] | Potency [2] | outcome [15] | Potency [16] | Potency [4] | Potency [19] | Potency [5] | Potency [6] | Potency [7] | Potency [8] | Potency [9] | max response [10] 2.63% | Potency [11] | Potency [12] | Potency [13] | Potency [20] | Potency [14]

C/C=C(/C(=C/C)c1ccc(O)cc1)c1ccc(O)cc1
inactive: Potency [1] | Potency [2] | Potency [3] | Potency [4] | Potency [5] | Potency [6] | Potency [8] | Potency [9] | Potency [11] | Potency [13]
active: Potency [10] 19 µM | Potency [12] 15.1 µM | Potency [20] 16.9 µM | Potency [14] 19 µM

O=C(/C=C/c1ccc(O)c(O)c1)O[C@@H]1C[C@@](OC(=O)/C=C/c2ccc(O)c(O)c2)(C(=O)O)C[C@@H](O)[C@@H]1O
inactive: Potency [1] | Potency [2] | outcome [15] | Potency [16] | Potency [4] | Potency [19] | Potency [5] | Potency [6] | Potency [7] | Potency [8] | Potency [9] | max response [10] 3.32% | Potency [11] | Potency [12] | Potency [13] | Potency [20] | Potency [14]

C[C@@]12CCC[C@H]1[C@@H]1CC[C@H]3C[C@@H](O)CC[C@]3(C)[C@H]1CC2
inactive: Potency [1] | Potency [2] | outcome [15] | Potency [16] | Potency [17] | activity change, positive = activation [18] -6.1% [at 42.5 µM] | Potency [4] | Potency [19] | Potency [5] | Potency [6] | Potency [7] | Potency [8] | Potency [9] | max response [10] 5.8% | Potency [11] | Potency [12] | Potency [13] | Potency [20] | Potency [14]

CCCCCCCCC(CCCCCC)C(=O)O (stereo not drawn)
inactive: Potency [1] | Potency [3] | activity change, positive = activation [18] -27.5% | Potency [4] | Potency [19] | Potency [5] | Potency [6] | Potency [8] | Potency [9] | max response [10] -3.96% | Potency [11] | Potency [13]
active: Potency [2] 43.6 µM | Potency [20] 61.6 µM | Potency [14] 61.6 µM

CCCCOc1ccc(OCCCN2CCOCC2)cc1
inactive: Potency [1] | Potency [2] | Potency [3] | Potency [16] | Potency [4] | Potency [6] | Potency [8] | Potency [9] | max response [10] -27.6% | Potency [11] | Potency [12] | Potency [13] | Potency [20] | Potency [14]

CCC(C)COC(=O)CC(C)C (stereo not drawn)
inactive: Potency [1] | Potency [3] | Potency [16] | Potency [4] | Potency [19] | Potency [5] | Potency [6] | Potency [7] | Potency [8] | Potency [9] | Potency [11] | Potency [13]
active: Potency [2] 19.5 µM | Potency [20] 54.9 µM | Potency [14] 49 µM

CCCCCCNC(=O)n1cc(F)c(=O)[nH]c1=O
inactive: Potency [1] | Potency [2] | outcome [15] | Potency [16] | Potency [17] | activity change, positive = activation [18] -8.15% [at 42.5 µM] | Potency [4] | Potency [19] | Potency [5] | Potency [6] | Potency [7] | Potency [8] | Potency [9] | max response [10] -6.08% | Potency [11] | Potency [12] | Potency [13] | Potency [20] | Potency [14]
